Inhibition data for ten compounds are collected here from PubChem BioAssay AID743126 (The Scripps Research Institute Molecular Screening Center, 2013).

About 2,100 (0.57%) of roughly 370,000 compounds were called active.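 Rule for the calls: active = inhibition above mean plus 3 SD of compounds lying within the high and low control bounds (cut at about 19% in these data); inactive = the rest.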 Shown is part of a subset that was picked to be rich in actives.

In this test the target is Group 3 secretory phospholipase A2 (Homo sapiens) (UniProt Q9NZ20). The experiment in a line: human group III sPLA2 inhibitors, primary screen, biochemical, QFRET, BODIPY PC-A2 liposome substrate (AID 743126).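 Note: 0% = median of test compound wells and 100% = no enzyme DMSO wells.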 As to conditions: QFRET BODIPY PC-A2 liposome hydrolysis, fluorescence; at 12.2 µM; hits give high values.
Group 3 secretory phospholipase A2 (Homo sapiens), sequence (Q9NZ20 whole entry, looked up): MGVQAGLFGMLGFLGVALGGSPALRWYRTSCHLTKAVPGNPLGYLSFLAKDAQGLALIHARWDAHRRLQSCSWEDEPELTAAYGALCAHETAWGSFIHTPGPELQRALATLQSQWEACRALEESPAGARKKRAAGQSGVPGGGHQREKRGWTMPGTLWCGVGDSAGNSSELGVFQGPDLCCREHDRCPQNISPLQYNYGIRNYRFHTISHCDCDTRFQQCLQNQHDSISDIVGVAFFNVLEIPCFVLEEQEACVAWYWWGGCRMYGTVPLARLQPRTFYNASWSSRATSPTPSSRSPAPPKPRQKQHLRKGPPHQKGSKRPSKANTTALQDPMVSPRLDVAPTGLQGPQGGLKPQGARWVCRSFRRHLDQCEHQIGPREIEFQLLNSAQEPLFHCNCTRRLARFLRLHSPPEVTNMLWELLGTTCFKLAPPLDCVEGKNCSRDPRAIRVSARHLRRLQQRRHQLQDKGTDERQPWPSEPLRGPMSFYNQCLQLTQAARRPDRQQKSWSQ
For the compound `C[C@]12CC[C@H](O)CC1=C([N+](=O)[O-])CC1C2CC[C@@]2(C)C1CC[C@@H]2O` (stereo not given in full), the inhibition was -3.04% (inactive).

For `O=C(CCNS(=O)(=O)c1ccccc1)Nc1ccc(Cl)cc1C(=O)c1ccccc1`, the inhibition was -26.4% (inactive).

Regarding `CN1CCN(C(=S)SCC(=O)Nc2ccc(Cl)cc2C(=O)c2ccccc2)CC1`, the inhibition was -21.3% (inactive).

Take `COc1ccc(C(=O)C2CN(C)CC2C(=O)c2ccc(OC)cc2)cc1` (stereo not given): the inhibition was -10.5% (inactive).

On to `CC1=CC(=Cc2sc3ccccc3[n+]2C)C=C(C)O1`, for which the inhibition is 5.85% (inactive).

In the case of `O=C(COC(=O)c1ccccc1)Nc1ccc(Cl)cc1C(=O)c1ccccc1`, the inhibition was 21.3% (active).

For the compound `C[C@@]1([C@@H](NP(=O)(c2ccccc2)c2ccccc2)c2ccccc2)C[C@H]1CCO`, the inhibition was -0.39% (inactive).

`C[C@]12CCC3C(CC[C@H]4C[C@@H](O)CC[C@]34C)C1CC[C@@H]2O` (stereo not given in full): the inhibition is 21.1% (active).

For the compound `C[C@]12CCC3C(CC[C@H]4[C@H](O)[C@H](O)CC[C@]34C)C1CC[C@@H]2O` (stereo not given in full), the inhibition was 11.6% (inactive).

As for `CNC(=O)O/N=C(\N)Cc1csc2ccc(Cl)cc12`, the inhibition is -5.86% (inactive).

As a reminder, the inhibition is the relative decrease from the control value, in per cent.
